NR3A LBD binder: modulators (binders) of human NR3A ligand-binding domain. NR3A LBD differential scanning fluorimetry, Tm shift; 0% = protein alone, 100% = glycine-bound protein. Tm shift relative to glycine control, % at 25 µM. 340,000 compounds, 2.5% hits;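 active means melting temperature shift of at least 10% of the positive control shift, at one fixed dose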
SMARCA2 act: activators of SMARCA2 function | MG213 cells, MMTV-luciferase reporter, dexamethasone, overnight | activation, % at 9.1 µM | 370,000 compounds, 1% hits | AID 652017; in the data active means activation above about 7.8%;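 further: 0% = vehicle wells and 100% = reference activator wells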
esBAF inh: SWI/SNF esBAF complex inhibition; mouse ES cells, Bmi1-luciferase knock-in reporter, 24 h; 100% = twice the neutral-well signal; reporter increase, % at 12.5 µM; 350,000 compounds, 2% hits; in the data active means activation above about 40%; inconclusive means no clear call, values can overlap the other calls;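 further: 0% = median of the plate's neutral control wells and 100% = double that signal; a rise in the Bmi1 reporter signal indicates esBAF inhibition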
SKN-1 block: C. elegans SKN-1 inhibition; C. elegans VP596 Pgst-4::GFP/RFP ratio, acrylamide-induced, 24 h; inhibition, % at 21.8 µM; 360,000 compounds, 0.49% hits; AID 624304;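 active means interference check ratio from 0.5 to 1.5 plus GFP to RFP signal ratio inhibition reaching or exceeding a fixed threshold, cut at about 30% in these data, passing the limit was not always enough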
Vif inh: blocks HIV Vif function. HEK293T cells, Vif self-association by quenched fluorescence, imaging, 24 h. inhibition, % at 7.49 µM. 340,000 compounds, 0.35% hits; in the data active means inhibition above about 50%, passing the limit was not always enough; inconclusive means no clear call, values can overlap the other calls; inactive means below about 31%
NadD inh: NadD (S. aureus) enzyme inhibition | 360,000 compounds, 0.78% hits | inhibition, % at 20 µM | purified NadD enzyme, colorimetric absorbance read-out | AID 602399; in the data active means inhibition above about 26%
SMARCA2 conf: SMARCA2 activation, confirmation screen; shares compounds with SMARCA2 act; MG213 cells, MMTV-luciferase with dexamethasone, luminescence, overnight; MG213 cells expressing E1A, Rb sequestered; DMSO wells 0%, reference activator 100%; activation, % at 9.1 µM; 3,500 compounds, 30% hits;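 active means activation above its plate's cutoff, the mean activation of tested wells plus 3 SD, cut at about 7.9% in these data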
GAL4-VP16 Luc: counter-screen for SMARCA2 activators: GAL4-VP16 luciferase reporter activation; 3,500 compounds, 41% hits; AID 686939; shares compounds with SMARCA2 act; activation, % at 9.1 µM; HEK293 GAL4-VP16 pG5luc reporter, luciferase luminescence; scaled: DMSO wells 0%, SAHA wells 100%;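 active means activation above the solvent-only control well mean plus 3 SD, averaged across control plates, cut at about 5.2% in these data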
* = called active by the depositor; ? = inconclusive; . = no result shown. Compounds with a hit are over-represented: about 5.2% of the library has one in this group of screens.

SMILES	NR3A LBD binder	SMARCA2 act	esBAF inh	SKN-1 block	Vif inh	NadD inh	SMARCA2 conf	GAL4-VP16 Luc
CC(=O)N1[C@H](CN(CC2CCC2)C(=O)CC2CC2)[C@@H](c2ccccc2)[C@@H]1CO	.	.	-4	.	.	.	.	.
Brc1ccc(/C=C/C=N/Nc2nc3ccccc3s2)cc1	40*	13*	25	5	5	16	6	8.7*
Cc1cnc(C(=O)Nc2ccc3c(c2)CCC3)cn1	2	3	-3	-21	27	-3	.	.
O=c1[nH]c2ccc(S(=O)(=O)Nc3ccc(-c4nnc5n4CCCCC5)cc3)cc2o1	-1	12*	-5	-1	24	0	-2	1
C[C@@H]1CN([C@@H](C)CO)C(=O)c2cc(C3=CCCC3)cnc2O[C@@H]1CN(C)C(=O)CN1CCOCC1	.	.	0	.	.	.	.	.
CC(C)Oc1ccc(C2CC(=O)N(c3ccc(C(=O)O)cc3)C2=O)cc1 (centres undefined)	1	0	-1	2	-4	0	.	.
Cc1cccc2ccccc12	.	-3	.	.	.	.	.	.
Cc1noc(C)c1S(=O)(=O)Nc1ccc2c(c1)C(=O)N([C@H](C)CO)C[C@H](C)[C@H](CN(C)C(=O)c1ccccc1)OCCCC[C@H](C)O2	.	.	4	.	.	.	.	.
CCCC[C@H]1C2CC(OC(=O)NCCCc3ccccc3)C(C2)[C@H]2CCCCN21 (some centres undefined)	.	11*	.	.	.	.	0	1
CCOc1ccc(NC(=O)C(c2ccccn2)N(C(=O)CCl)c2ccc(OC)cc2)cc1 (centres undefined)	3	9.7*	.	7	0	-7	8	4
O=C(Nc1ccc(N2CCCC2)c(Cl)c1)c1cccc(-c2cc3ccccc3oc2=O)c1	-2	1	.	11	1	22	.	.
CC(C)NC(=O)C1(C#N)C=C1c1ccccc1 (centres undefined)	.	9.4*	.	12	.	3	3	-1
CNC(=S)N/N=C/c1ccc(N(C)C)cc1	-1	3	.	13	-3	2	.	.
Cc1cccc(NC(=O)COc2ccc3c(c2)CCC3)n1	0	9.7*	10	-1	.	-6	6	5.5*
CC(C)NC(=O)N[C@@H]1C=C[C@@H](CC(=O)O)O[C@H]1CO	.	.	-2	.	.	.	.	.
CCCN1C[C@H](C)[C@H](OC)CN(C)C(=O)c2ccc(NS(=O)(=O)c3ccccc3)cc2OC[C@@H]1C	.	.	3	.	.	.	.	.
Cc1ccc(CNC(=O)C2CCC(=O)N(C3CCCC3)C2)c(F)c1F (centres undefined)	0	9.7*	1	-7	-2	-1	-2	0
CC(SCc1cc(=O)n2c([nH]c3ccccc32)c1C#N)C(=O)O (centres undefined)	-2	11*	.	8	-3	3	0	0
O=C(CCOc1ccccc1)Nc1ccc(Br)cc1	-2	11*	?	-5	13	1	8	5.3*
CCCC#Cc1ccc2c(c1)O[C@H](CN(C)C(=O)Nc1ccc(OC)cc1)[C@@H](C)CN([C@@H](C)CO)S2(=O)=O	.	.	3	.	.	.	.	.
CC(=O)NC1=NN(C(C)=O)C(C)(c2ccc(C)o2)S1 (centres undefined)	1	-2	.	3	-1	10	.	.
O=c1[nH]c(CSc2nc3ccccc3[nH]2)nc2c1cnn2-c1ccccc1	-11	-3	.	-5	-15	0	.	.
C=C1C(=O)OC2C1CCC(C)C1C=CC(=O)C12C (centres undefined)	1	21*	-19	-7	2	-1	21*	4
Cc1ccc(-n2sc3ccccc3c2=O)cc1	3	8.0*	.	-3	2	-2	11*	2
COc1ccc(C(C)=O)cc1CN1C(=O)NC2(CCCCCCC2)C1=O	-2	11*	1	2	15	2	-4	1
SMILES	NR3A LBD binder	SMARCA2 act	esBAF inh	SKN-1 block	Vif inh	NadD inh	SMARCA2 conf	GAL4-VP16 Luc
CC/S(=N\S(=O)(=O)c1ccc(C)cc1)c1ccccc1 (centres undefined)	4	8.1*	1	-3	-6	-3	-4	-1
COc1ccc(C(=O)NC2CC2)cc1OC1CCN(Cc2cnn(C)c2C)CC1	3	-2	-3	-3	-3	-3	.	.
CCN(CC)c1ccc(NC(=O)c2cccc(C)c2OC)c(C)c1	-1	8.2*	.	3	0	2	14*	4
CN1c2ccc(C#Cc3cccnc3)cc2[C@@H]2[C@@H](CCN2S(=O)(=O)c2ccccc2F)[C@@H]1CO	.	.	0	.	.	.	.	.
CNS(=O)(=O)c1ccc(NC(=S)Nc2ccc3c(c2)OCO3)cc1	1	9.0*	.	-6	-6	-4	3	0
COc1nc(C)ccc1-c1noc(-c2cccnc2)n1	-1	11*	?	11	-2	1	4	7.1*
N#CC1=C(N)Oc2n[nH]c(-c3cccnc3)c2C1c1ccc([N+](=O)[O-])o1 (centres undefined)	-4	10*	.	68	-2	-5	-1	1
COc1cc(OCc2ccccc2)c2c(CCC(=O)O)cc(=O)oc2c1	0	8.5*	.	-4	-2	-2	-2	1
Cc1cc(C)c2nc3nc(C)c(C)cc3c(N)c2c1	0	17*	.	16	1	1	50*	0
COC(=O)c1sc(-c2ccccc2)cc1NC(=O)C1CC1	1	8.9*	.	9	-10	-9	-4	2
Cc1ccnc2ccc(-c3nc4ccccc4o3)cc12	1	7	23	-2	.	-4	.	.
Cc1ccc2cc(C(c3nnnn3Cc3ccccc3)N3CCc4ccccc43)c(=O)[nH]c2c1 (centres undefined)	-5	-3	-3	12	-1	17	.	.
Cc1cccc(C)c1NC(=O)COC(=O)c1ccc([N+](=O)[O-])o1	-4	-1	.	7	7	-5	.	.
Cc1ccc(C(=O)OCC(=O)c2ccc[nH]2)s1	-3	5	.	0	-8	5	.	.
Cc1ccc(NC(=O)c2cc([N+](=O)[O-])ccc2N2CCOCC2)cc1C	2	8.1*	.	28	.	-3	-5	1
C[C@H]1CN([C@@H](C)CO)S(=O)(=O)c2ccc(/C=C/c3ccccc3)cc2O[C@H]1CN(C)C(=O)CN1CCOCC1	.	.	0	.	.	.	.	.
C[C@@H]1CCCCO[C@@H](CN(C)C(=O)c2ccccc2)[C@H](C)CN([C@H](C)CO)C(=O)c2cc(NC(=O)Nc3ccc4c(c3)OCO4)ccc2O1	.	.	4	.	.	.	.	.
CCOC(=O)[C@]12CCC=C1N(Cc1ccccc1)C(=O)[C@H](CC(=O)NCCc1ccccc1OC)C2	.	10*	.	4	.	0	-3	-1

Screening data as filed in PubChem.
